Data from PubChem BioAssay.
Activity calls are given as the source filed them.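 The calls were made as follows: active = z-score of at least 1.8 in each of two replicates, scored against plate mean and spread of sample wells; inactive = the rest.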

Test: viability rescue of complex I mutant cybrids, primary screen, cell-based, galactose medium, ATP luminescence (AID 1645843);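 also: positive z means more ATP and so rescue of galactose-driven cybrid death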
Details: complex I mutant cybrid cells, 72 h, active compounds read high

Structure (SMILES)	z-score
Cc1ccsc1C(=O)N1CCC(n2cc(C(C)(C)O)nn2)CC1	-0.505 (inactive)
Cc1cccc2ncn(C3CC(C)(C)NC(C)(C)C3)c(=O)c12	-0.515 (inactive)
CC(C)Oc1ccc(Cl)cc1-c1nnc2ccccn12	-0.805 (inactive)
Cc1cc(C)c(CNC(C)CCC(C)C)c(C)c1CO (configuration not stated)	0.435 (inactive)
O=C(Nc1ccncc1)c1ccc2c(c1)OCCO2	0.445 (inactive)
CN1CCN(CC(C)(C)C)CC1CCO (configuration not stated)	-0.57 (inactive)
COc1cc(-c2cccc(C)c2C)nc(N)n1	-0.335 (inactive)
Cc1nsc(NC(=O)N2CCCCC2c2ccc(F)cc2)n1 (configuration not stated)	-0.445 (inactive)
O=c1cc(-c2ccccc2Cl)nc(-c2ccc(CN3CC[C@H](O)C3)cc2)[nH]1	0.305 (inactive)
CN(CC1Cc2ccccc2O1)C(=O)Nc1nc(-c2ccccc2)ns1 (configuration not stated)	1.98 (inactive)
CCC(Nc1ncc(C)c(-c2cnn(C)c2)n1)c1nc2ccc(C)cc2[nH]1 (configuration not stated)	-0.955 (inactive)
Cc1ccc(C)c(-c2c(C)sc3ncn(C4CCN(C)C4=O)c(=O)c23)c1 (configuration not stated)	0.12 (inactive)
C=C1C2(C(=O)N3CCC(c4cccc(OC)c4OC)C3)CCC(C2)C1(C)C (configuration not stated)	1.19 (inactive)
COc1nc2c(cc1C(=O)N1CCOc3ccccc31)CCC2	0.225 (inactive)
COc1ccccc1N1CCN(C(=O)CCC(C)C)CC1(C)C	2.31 (active)
Cc1ccccc1-c1cccc(N2CCC(N3CCN(C)C(C)C3)CC2)c1 (configuration not stated)	1.36 (inactive)
Cc1ccc(C)c(CNC(=O)Nc2nc(C)ns2)c1	0.47 (inactive)
Cc1ccc2nc(Cn3cnc4ccc(F)cc4c3=O)cn2c1	-0.15 (inactive)
CC(O)c1cn(CC2CCN(C(=O)CC3CCCCCC3)CC2)nn1 (configuration not stated)	-0.54 (inactive)
CSCc1ccc(C(=O)Nc2cccc3cccnc23)o1	1.12 (inactive)
COc1ccc(-c2cccc(C(=O)c3nccn3C)c2)c(C)c1	-0.555 (inactive)
CCN1CCCC(C(=O)N2CCC(n3cc(C(C)(C)C)nn3)CC2)C1 (configuration not stated)	0.15 (inactive)
